# Measurements: PubChem BioAssay (Tox21)
# Inconclusive results are not listed. Activity calls are given as the source filed them. Calls come from the whole dose curve; as a rule, active = well fitted cell-killing curve with a large enough effect in the repeat runs; inconclusive = weak or mixed curves, or effect the other way; inactive = flat fitted curve, though single readings scatter.
# Assay: cAMP Responsive Elements (CRE) small molecule agonists, cell-based qHTS assay: qHTS cell viability counter screen (AID 2060914); note: nearly all actives have a fitted effect of over 50% in size
# Conditions: CRE-bla HEK293T viability, CellTiter-Glo luminescence, 5 h; series mostly up to 92.4 µM; activity change, negative = cytotoxicity: at the top concentration
# Method in brief: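 CRE-bla HEK293T cells in 10% dialyzed FBS medium were exposed to compounds for 3 h at 37C after 18 h plating. CellTiter-Glo was then added in the same wells, and luminescence was read after 30 min at room temperature.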
# % is set by controls: 0 for no effect and ±100 for the full control effect.
SMILES,Potency,"activity change, negative = cytotoxicity"
CC(=O)Nc1cccc(O)c1,inactive,
OC(CCN1CCCCC1)(c1ccccc1)C1CCCCC1 (stereo not given),,-0.394% [at 42.5 µM] (inactive)
CC[N+](CC)(CC(=O)Nc1c(C)cccc1C)Cc1ccccc1,inactive,
Nc1nc2ccccc2[nH]1,inactive,
C=C[C@H]1CN2CC[C@H]1C[C@H]2[C@H](O)c1ccnc2ccc(OC)cc12,inactive,
NCCC(O)(P(=O)(O)O)P(=O)(O)O,,-0.845% [at 42.5 µM] (inactive)
O=C1CCCCCCCCCCC1,inactive,
CC1(C)S[C@@H]2[C@H](NC(=O)COc3ccccc3)C(=O)N2[C@H]1C(=O)O,inactive,
CCCCOC(=O)CC#N,,2.52% (inactive)
NC(=O)c1ncn([C@@H]2O[C@H](CO)[C@@H](O)[C@H]2O)c1O,,12.4% [at 42.5 µM] (inactive)
Cc1cc(OI)c(C(C)C)cc1-c1cc(C(C)C)c(OI)cc1C,,2.77% [at 42.5 µM] (inactive)
CC(CC=O)CCCC(C)(C)O (stereo not given),,27.7% (inactive)
COC(C)(C)CCO,,-0.393% (inactive)
CC(C)Nc1ccc(NC(C)C)c2c1C(=O)c1ccccc1C2=O,,-8.23% [at 42.5 µM] (inactive)
CC(C)c1ccc(C#N)cc1,,-5.22% (inactive)
CC(C)=CCC[C@](C)(O)[C@@H]1CC=C(C)CC1,,-0.256% (inactive)
CC(C)C1CCC(O)CC1 (stereo not given),,1.64% (inactive)
Cn1c(=O)c2[nH]cnc2n(C)c1=O,inactive,
NCC1(Cc2noc(=O)[nH]2)CCCCC1,,-1.98% (inactive)
Cc1ccccn1,,-13.6% (inactive)

SMILES,Potency,"activity change, negative = cytotoxicity"
c1cc2ccc3ccc4ccc5cccc6c(c1)c2c3c4c56,,-0.0627% [at 3.27 µM] (inactive)
O=C(Nc1ccc2c(O)c(N=Nc3ccc(N=Nc4ccc(S(=O)(=O)O)cc4)cc3)c(S(=O)(=O)O)cc2c1)c1ccccc1,,-6.88% (inactive)
NCCN1CCNC1=O,,0.75% (inactive)
CC(=O)OC(C)(C)C1CC=C(C)CC1 (stereo not given),inactive,
CC(C)C1=CC2=CC[C@@H]3[C@](C)(CCC[C@@]3(C)C(=O)O)[C@H]2CC1,,-6.39% (inactive)
CC(C)(C)OC=O,,-0.953% (inactive)
CCC(=O)c1c(O)cc(O)cc1O,,-12.4% [at 42.5 µM] (inactive)
CCN(CC)CC(=O)OCC(=O)[C@@]1(O)CC[C@H]2[C@@H]3CCC4=CC(=O)CC[C@]4(C)[C@H]3[C@@H](O)C[C@@]21C,,3.18% [at 42.5 µM] (inactive)
C[C@@H](O)[C@H]1C(=O)N2C(C(=O)O)=C(SCCN=CN)C[C@H]12,,1.75% [at 42.5 µM] (inactive)
NCCCN1CCN(CCCN)CC1,,11.8% (inactive)
NC(=O)c1ncn([C@@H]2O[C@H](CO)[C@@H](O)[C@H]2O)c1N,,4.16% [at 42.5 µM] (inactive)
CC1=C(CC(=O)O)c2cc(F)ccc2/C1=C\c1ccc(S(C)(=O)=O)cc1,,-6.31% [at 42.5 µM] (inactive)
CCCCCCCCCCCCCCO,inactive,
CCN(Cc1ccccc1)c1ccccc1,,-14.4% (inactive)
COC(=O)OC,inactive,
O=C(Cl)c1c(Cl)cccc1Cl,,-11.1% (inactive)
C=CC(C)(C)CC(=O)OC,,15.8% (inactive)
CCc1cc2cc(OC)c(OC)cc2c(Cc2ccccc2)n1,,6.38% [at 42.5 µM] (inactive)
CCOC(=O)[C@@](C)(N)Cc1ccc(O)c(O)c1,,-2.17% [at 42.5 µM] (inactive)
C=CC(C)(CCC=C(C)C)OC(=O)CC (stereo not given),,3.03% (inactive)
